Experimental findings from ChEMBL document CHEMBL3988442, “University of Dundee, Small-Polar-MMV Screening Library” (2021) are described below.

Screen size: about 69,000 compounds; about 420 (0.61%) showed an effect of 50% or more. The full list was thinned out, with strong results kept by preference.

This assay has as its target T1, Histidine--tRNA ligase (Leishmania infantum) (UniProt A4I591).
T1 sequence (whole entry): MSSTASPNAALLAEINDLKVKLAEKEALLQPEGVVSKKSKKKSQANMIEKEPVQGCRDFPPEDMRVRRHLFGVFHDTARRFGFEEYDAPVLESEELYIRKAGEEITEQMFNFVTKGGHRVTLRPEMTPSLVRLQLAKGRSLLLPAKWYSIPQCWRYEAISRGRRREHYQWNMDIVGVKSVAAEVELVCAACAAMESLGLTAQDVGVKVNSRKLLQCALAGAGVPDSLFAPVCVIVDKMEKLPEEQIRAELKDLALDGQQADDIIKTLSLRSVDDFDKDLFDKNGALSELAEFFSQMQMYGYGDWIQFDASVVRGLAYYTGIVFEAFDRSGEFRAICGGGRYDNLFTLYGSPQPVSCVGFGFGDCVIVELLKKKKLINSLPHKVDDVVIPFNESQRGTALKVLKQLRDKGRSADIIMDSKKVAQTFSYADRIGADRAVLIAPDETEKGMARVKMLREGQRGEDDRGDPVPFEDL
Kind of assay: Leishmania infantum Histidine tRNA synthetase (LdHisRS). The class given is functional. The arrangement: scale not given: in the data most compounds retested in dose-response had high values. The following applies: 30 µM.
For `Cn1cc(C(=O)N[C@@H]2CN(Cc3cccnc3)[C@@H]3CCCO[C@@H]32)cn1`, the Percent Effect amounted to 22.9%.

For the compound `c1cncc(-c2ccc3c(c2)CCC32CCN(Cc3nccs3)CC2)c1`, the Percent Effect worked out at 48%.

Regarding `c1cncc(-c2ccc3c(c2)CCC32CCNCC2)c1`, the Percent Effect came out at 20%.

`Cn1nc2c(cc1=O)CN(c1nc3ccccc3s1)CC2`: the Percent Effect amounted to 90.9%.

As for `COCCN1CCCn2cnc(CN(C)C(C)C)c2C1`, the Percent Effect came to 30%.

For `NC(=O)c1ccc(N2CCCCC2)c(NC(=O)c2cc(Br)ccc2Cl)c1`, the Percent Effect worked out at 80.7%.

Take `Cn1cccc(NC(=O)COc2ccc(Cl)cc2)c1=O`: the Percent Effect came to 34.5%.

On to `c1cncc(-c2ccc3c(c2)C2(CC3)CCN(c3nncs3)CC2)c1`, for which the Percent Effect amounted to 53.3%.

`O=C(C1=CCCC1)N1C[C@H]2CCC[C@@]2(COCc2ccncc2)C1`: the Percent Effect is 25.7%.

With `Cc1cccc(COC[C@@H]2CC[C@H]3[C@H](CCN3Cc3ccco3)O2)n1`, the Percent Effect was found to be 13.3%.

Consider `COc1ccc(-n2cc(CNC(=O)c3ccccn3)nn2)cc1`, for which the Percent Effect is 18.8%.

Turning to `c1ccc(Cn2cc(CNCC3CCCN3c3cccnn3)cn2)cc1` (stereo not given), the Percent Effect is 53%.

Consider `O=C(c1ccco1)N1CCO[C@@H]2CN(c3ccccn3)CC[C@@H]2C1`, for which the Percent Effect came to 17.5%.

Consider `Cn1nc2c(cc1=O)CN(Cc1nc(C(C)(C)C)no1)CC2`, for which the Percent Effect stood at 82.4%.

For `COc1ccc(OC)c(C2CC(=O)Nc3nc(N4CCOCC4)sc32)c1` (stereo not given), the Percent Effect was 102%.

In the case of `O=C(Nc1cccn(Cc2ccc(F)cc2)c1=O)c1cnc[nH]1`, the Percent Effect turned out to be 27.4%.

Turning to `CCCS(=O)(=O)C(C)C(=O)Nc1ccc2oc(C3CC3)nc2c1` (stereo not given), the Percent Effect is 26.8%.

On to `Cc1nccn1-c1cccc(C2CCCN(C3CCCC3)C2)n1` (stereo not given), for which the Percent Effect turned out to be 65.2%.

Regarding `c1ccc(Cn2ccnc2CNCC2CCCN2c2cccnn2)cc1` (stereo not given), the Percent Effect is 5.36%.

As for `NC(=O)c1ccc(N2CCCCC2)c(NC(=O)c2ccc(F)cc2F)c1`, the Percent Effect amounted to 18.3%.

In the case of `CC(NC(=O)N1CCC(c2ccccc2)CC1)c1nncn1C` (stereo not given), the Percent Effect is 13.8%.

As to `O=C(c1cccc(F)c1)N1CC[C@@H]2CN(c3ncccn3)CCO[C@@H]2C1`, the Percent Effect was 6%.

Consider `CC(C)Oc1ncccc1CNC(=O)N1CCC1c1ccccc1` (stereo not given), for which the Percent Effect is 16.8%.

On to `CS(=O)(=O)N1C[C@@H]2COC[C@@H](CC(=O)N3CCCO3)[C@@H]2C1`, for which the Percent Effect stood at 7.89%.

Consider `COc1ccc(-n2cc(CCO)cn2)cc1C`, for which the Percent Effect is 69.6%.

For `O=C(NCc1ccco1)[C@H]1C[C@@H]2CCN(c3cccc(F)c3)C[C@H]2O1`, the Percent Effect was 25%.

As for `Cc1nn(C)c(C)c1C1CCCN1Cc1nc(C)c2ccccc2n1` (stereo not given), the Percent Effect came to 46%.

For `O=C(c1ccsc1)N1C[C@@H]2CCN(C(=O)c3cccc(F)c3)[C@@H]2C1`, the Percent Effect came out at 11.7%.

For `Cn1ccnc1CN1CCCC(Cc2ccnc3ccncc23)CC1` (stereo not given), the Percent Effect came to 43.3%.

Take `CC(=O)Nc1ccc2nc(-c3nccn3CCCN(C)C)ccc2c1`: the Percent Effect came to 12.8%.

Regarding `Cn1cc(NC(=O)N2CCN(Cc3cscn3)CC2)ccc1=O`, the Percent Effect is 74.8%.

For `Cc1nccn1-c1ccc(NS(=O)(=O)c2cnn(C(C)C)c2)cn1`, the Percent Effect turned out to be 50.6%.

For the compound `N#Cc1c(SCCN2CCCCCC2)sc2c(O)cc(O)nc12`, the Percent Effect stood at 24.7%.

With `Cc1nc(CN2C[C@@H]3CN(C(=O)NC(C)C)C[C@@H]3C2=O)cs1`, the Percent Effect turned out to be 2.94%.

In the case of `CC(C(=O)Nc1nccs1)N1CCc2nn(C)c(=O)cc2C1` (stereo not given), the Percent Effect was determined as 23.2%.

As for `Cc1ccn(C)c(=O)c1NC(=O)N(C)Cc1cccc(OC(C)C)c1`, the Percent Effect was 77.5%.

With `N#Cc1ccc(CNCC2(c3ccccc3)CCOCC2)cc1`, the Percent Effect stood at 42.9%.

Consider `c1csc(C2(NCc3csc(C4CC4)n3)CCCC2)n1`, for which the Percent Effect stood at 51.6%.

On to `NC(=O)CS(=O)(=O)Cc1csc(-c2ccccc2)n1`, for which the Percent Effect turned out to be 53%.

Take `O=C(c1cccc(F)c1)N1CCN2C[C@H](OCc3cccnc3)C[C@H]2C1`: the Percent Effect was 9.49%.

For `Cc1csc([C@@H]2C[C@@H]3CCN(C(=O)c4cc(C)on4)C[C@H]3O2)n1`, the Percent Effect stood at 18.4%.

Regarding `COc1ccc(C(=O)N2CCN(c3cc(CCN)nc(C)n3)CC2)cc1`, the Percent Effect was determined as 50.4%.

`Cc1nc2c(c(=O)[nH]1)CN(C(=O)CC[C@@H]1CCCN3CCCC[C@H]13)C2`: the Percent Effect was determined as 3.54%.

`CC(=O)N1CCN(c2ccccc2CNc2cncc(C)c2)CC1`: the Percent Effect was determined as 11%.

`Cc1nc([C@H]2C[C@H]3CN(C(=O)c4ccoc4C)CC[C@@H]3O2)no1`: the Percent Effect worked out at 15.1%.

Turning to `COc1ccc(-n2cc(CNC(=O)c3cc[nH]n3)nn2)cc1`, the Percent Effect amounted to 31.2%.

Turning to `COc1cccc2c1ccn2CC(=O)N1CCCC(C(=O)O)C1` (stereo not given), the Percent Effect amounted to 7.89%.

As to `CC(C)(C)n1ncc2c1NC(=O)CC2c1c(F)cccc1F` (stereo not given), the Percent Effect was found to be 26%.

Consider `Cc1ccc(OCc2occc2C(=O)N2C[C@@H]3[C@@H](CN(C)C)[C@@H]3C2)cc1`, for which the Percent Effect is 15.9%.

With `COc1cc(N2C[C@H](C(=O)N3CCCC3)[C@@H]3CCO[C@@H]3C2)ncn1`, the Percent Effect is 8.06%.

Consider `Cc1cc(C(=O)NCc2cccnc2N2CCc3ccccc3C2)[nH]n1`, for which the Percent Effect was 21.4%.

For `O=C(NCC1(O)CCC1)c1c(O)cc(F)cc1F`, the Percent Effect was -2.17%.

As to `CCCN(CCc1ccccn1)C(=O)CCc1cnn(C)c1`, the Percent Effect is 1.21%.

`CN(C)c1cccc(C(=O)N2C[C@H]3CC[C@@H]2CN(C(=O)C2CCC2)C3)c1`: the Percent Effect was 18.4%.

Turning to `CCc1cnc(N2C[C@H](OCc3csc(C)n3)[C@H]3COC[C@H]32)nc1`, the Percent Effect came to 20.7%.

For `Cn1nc2c(cc1=O)CN(CCN1CCCC1=O)CC2`, the Percent Effect was determined as 4.39%.

As to `O=C([C@H]1CCS(=O)(=O)[C@@H]2CN(CCc3ccccc3)C[C@H]12)N1CCCC1`, the Percent Effect is 17.6%.

As for `Cc1nnc(NCC(c2cccs2)N2CCCC2)c(C#N)c1C` (stereo not given), the Percent Effect came to 32.9%.

For the compound `Cc1ccncc1C(=O)N1CC[C@@]2(O)CCN(C3CCCCC3)C[C@H]2C1`, the Percent Effect came out at 14.5%.

For the compound `Cn1cc(N2C(=O)CC[C@@H]3[C@H]2CCN3Cc2nccs2)cn1`, the Percent Effect came to 9.72%.
